# Measurements published in PubChem BioAssay (NCI).
# Several values for one entry are separate records, joined by “and”; a condition that tells them apart may be missing. Equal values may be shown once. About 83,000 compounds went through this panel and 20% of them were active in at least one assay; those are over-represented in the sample as a whole.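 Testing used 96-well plates and a 48-hour single-concentration exposure. Example: -40 means 40% of the starting cells died.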 Activity calls are given as the source filed them.
# Test system: HCC-2998 colon
# Assay: NCI-60 one-dose screen, 48 h (100 = growth as untreated, 0 = no growth, -100 = all killed)
# Conditions: 10 µM unless noted
# Method: Growth inhibition of the HCC-2998 human tumor cell line is measured as a screen for anti-cancer activity. Cells are grown in 96 well plates and exposed to the test compound for 48 hours. Compounds are tested at a single concentration, which is 10^-5 M for most compounds. The reported endpoint is percent growth (GI% or GIPRCNT), where numbers from 0 - 100% represent growth inhibition, and numbers from -100% - 0 represent cell death. For example, a value of 40 represents 60% growth inhibition. A value of 0 means no net growth occurred over the course of the experiment. A value of -40 indicates 40% of cells at the beginning of the experiment died by the end of the experiment. A value of -100 means all cells are dead at the end of the experiment.
# NCI-60 Human Tumor Cell Lines Screen was performed using the standard one-dose NCI protocol, which is described in more detail at https://dtp.cancer.gov/discovery_development/nci-60/default.htm.
# Compounds with GIPRCNT values below 10 were considered active. Activity score was based on GIPRCNT using the following formula: […]
# Score is 0 for GIPRCNT values of 100 or above, 50 for GIPRCNT values of 0, and 100 for GIPRCNT values of -100.
row,SMILES,growth
1,CCCn1cc2c3c(cccc31)[C@H]1C[C@@H](C)CN(C)[C@@H]1C2,95.7% (inactive)
2,COc1ccc(/C=C(/C)[N+](=O)[O-])cc1OC,35.9% (inactive) and 59.2% (inactive)
3,Cc1c2ccncc2c(C)c2c1[nH]c1ccccc12,-96.8% (active)
4,C[C@]12CCc3sc(Nc4ccc(OC(F)(F)F)cc4)nc3C1=CC[C@@H]1[C@@H]2CC[C@]2(C)C(=O)CC[C@@H]12,96.5% (inactive)
5,C[C@]12CC[C@H]3[C@@H](CC=C4c5nc(N)sc5CC[C@@]43C)[C@@H]1CC[C@@H]2O,98.4% (inactive)
6,Cc1ccc(C(=O)O[C@H](C(=O)O)[C@H](OC(=O)c2ccc(C)cc2)C(=O)O)cc1,111% (inactive)
7,C=CC[PH+](c1ccccc1)c1ccccc1.C=CC[PH+](c1ccccc1)c1ccccc1.[Pt+2].[S-]c1nc2ccccc2[nH]1.[S-]c1nc2ccccc2[nH]1,-33.2% (active)
8,O=[N+]([O-])c1c(Cl)cc(Cl)c([N+](=O)[O-])c1Cl,114% (inactive)
9,CCOP(=O)(OCC)C(=O)N(CC)CC,110% (inactive)
10,O=C(O)C1C(C(=O)O)C2(Cl)C(Cl)=C(Cl)C1(Cl)C2(Cl)Cl (stereo not given),102% (inactive)
11,O=C(Cc1ccccc1)c1ccccc1,114% (inactive)
12,CC/C(Cc1ccccc1)=C(\c1ccc(OCCN2CCCC2)cc1)c1ccc(OC(=O)NCc2ccccc2)cc1,83.1% (inactive)
13,Oc1ccccc1C=NCCN=Cc1ccccc1O.[Fe],111% (inactive)
14,O=Cc1cn(Cc2ccccc2)c2ccccc12,33.5% (inactive)
15,COc1cc2c(c(OC)c1OC)-c1ccc(O)cc1[C@@H](NC(C)=O)CC2,11.5% (inactive) and 8.19% (active)
16,CNC(=O)CCl,95.1% (inactive)
17,CC[C@H](CC[C@@H](C)[C@H]1CC[C@H]2[C@@H]3CC[C@H]4C[C@]5(CC[C@]4(C)[C@H]3CC[C@]12C)OO[C@](C)(C(F)(F)F)O5)C(C)C,104% (inactive)
18,C[C@]12CCc3nc(-c4ccc(O)c(O)c4)sc3C1=CC[C@@H]1[C@@H]2CC[C@]2(C)C(=O)CC[C@@H]12,99.2% (inactive)
19,CC/C(=C(\c1ccc(OCCN2CCOCC2)cc1)c1ccc(OC(=O)Cc2ccccc2)cc1)c1ccc(Cl)cc1,106% (inactive)
20,COC(=O)C12C3C4C1C1C2C3C41NC(=O)c1csc([C@@H](C[C@H](C(C)C)N(C)C(=O)[C@@H](NC(=O)[C@H]2CCCCN2C)C2CC2)OC(C)=O)n1 (stereo not given in full),28.4% (inactive)

row,SMILES,growth
1,CC[C@H](C)[C@H]1O[C@]2(C=C[C@@H]1C)C[C@@H]1C[C@@H](C/C=C(\C)[C@@H](O[C@H]3C[C@H](OC)[C@@H](O[C@H]4C[C@H](OC)[C@@H](NC)[C@H](C)O4)[C@H](C)O3)[C@@H](C)/C=C/C=C3\CO[C@@H]4[C@H](O)C(C)=C[C@@H](C(=O)O1)[C@]34O)O2,-83.9% (active)
2,CC[C@H](C)[C@H](NC(=O)[C@H]1CCCCN1C)C(=O)N(C)[C@H](C(=O)NC12CC(C(=O)N[C@@H](Cc3ccccc3)C[C@H](C)C(=O)OC)(C1)C2)C(C)C,109% (inactive)
3,CC(=O)c1cccc(S(=O)(=O)F)c1,95.2% (inactive)
4,[N-]=[N+]=CC(=O)CCC(=O)C=[N+]=[N-],109% (inactive)
5,C=C[Se]CC(=O)/C=C/c1ccccc1,85.4% (inactive)
6,C[N+]1(CC#CC[N+]2(C)CCCC2)CCCC1,110% (inactive)
7,CC1(C)S[C@H]2CC[C@H]3OC(=O)[C@@H]1N23,97.7% (inactive)
8,O=C/C=C/c1ccco1,106% (inactive)
9,COc1cc(-c2ccc(N)c(OC)c2)ccc1N,124% (inactive)
10,C[N+]12CCC34C5=CC(=O)C(=O)C=C5[N+]5(C)C(=O)CC6OCC=C(C1)C(CC32)C6C45 (stereo not given),106% (inactive)
11,CCC(=O)C(CC(C)[N+](C)(C)C)(c1ccccc1)c1ccccc1 (stereo not given),102% (inactive)
12,CC1=CC(=O)CCC12CCOC2=O (stereo not given),102% (inactive)
13,C[C@]12CCC3[C@@H](C[C@@H]4SC(Nc5ccccc5)=N[C@@]45CC(=O)CC[C@]35C)[C@@H]1CCC2=O (stereo not given in full),-32.7% (active)
14,COc1ccc2c(c1)c(-c1nc(-c3cn(C)c4ncccc34)cs1)cn2CCCCN1CCOCC1,7.68% (active)
15,COc1cc(/C=C\[N+](=O)[O-])ccc1OCc1ccccc1,-70.4% (active)
16,O=[N+]([O-])c1ccc(P(=O)(O)O)cc1,102% (inactive)
17,C[N+]1(C)CCCC1c1cccnc1 (stereo not given),91.2% (inactive)
18,CCCC(C)SP(=S)(SC(C)CCC)SC(C)CCC (stereo not given),91.5% (inactive)
19,CCCCn1c(=O)c(C(=O)NCc2ccccc2Cl)c(O)c2ccccc21,93.4% (inactive)
20,c1ccc(CCN2CCCCC2)nc1,119% (inactive)
